# Data: PubChem BioAssay (NCI)
# About 83,000 compounds went through this panel and 20% of them were active in at least one assay; those are over-represented in the sample as a whole.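 Assay: single dose, 48 h. Readout: percent growth (0 = no net growth; negative = cell death). Active: <10.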 Values without a mark were called inactive. Activity calls are given as the source filed them.
# Legend:
# Assay in all cases: NCI-60 one-dose screen, 48 h (100 = growth as untreated, 0 = no growth, -100 = all killed)
# Conditions in all cases: 10 µM unless noted
# DU-145 prostate = test system: DU-145 prostate
# K-562 leukemia = test system: K-562 leukemia
# MALME-3M melanoma = test system: MALME-3M melanoma
# MDA-MB-231 breast = test system: MDA-MB-231 breast
# RXF 393 renal = test system: RXF 393 renal
# SF-268 CNS = test system: SF-268 CNS
# SF-295 CNS = test system: SF-295 CNS
# SF-539 CNS = test system: SF-539 CNS
# UACC-257 melanoma = test system: UACC-257 melanoma
# M14 melanoma = test system: M14 melanoma
SMILES,growth (DU-145 prostate),growth (K-562 leukemia),growth (MALME-3M melanoma),growth (MDA-MB-231 breast),growth (RXF 393 renal),growth (SF-268 CNS),growth (SF-295 CNS),growth (SF-539 CNS),growth (UACC-257 melanoma),growth (M14 melanoma)
COc1cc(/C=C/c2cn[nH]c2-c2ccc(C)cc2)cc(OC)c1OC,43.4%,15.5%,52.3%,47.4%,16.1%,49.2%,11.5%,41.7%,39.5%,-3.71% (active)
COc1ccc(C2CC(c3ccccc3)=NN2C(=O)c2cc(OC)c(OC)c(OC)c2)cc1O (stereo not given),25.8%,14.1%,81.8%,8.45% (active),-9.96% (active),49.9%,5.83% (active),-15.7% (active),66.2%,13.4%
COc1cc(/C=N/NC(=O)c2ccc(-n3cc(-c4ccccc4)nn3)cc2)cc(OC)c1OC,56.9%,60.6%,-1.82% (active),78.2%,68.7%,57.9%,88%,53.2%,53.9%,26.6%
COc1ccc2c(c1)CC[C@@H]1[C@@H]2CC[C@]2(C)C3C(=CC(COC(C)=O)C4C(=O)N(c5ccc(Cl)cc5)C(=O)C43)C[C@@H]12 (stereo not given in full),106%,52.4%,101%,103%,110%,91.7%,105%,114%,109%,98.8%
C=C1C(=O)O[C@H]2[C@H]1CC/C(COC(=O)NCc1ccc(Cn3c(=O)sn(-c4ccc(I)cc4)c3=O)cc1)=C\CC[C@@]1(C)O[C@@H]21,47.9%,7.33% (active),82.3%,73.5%,61.2%,87.1%,99.8%,98.7%,75.7%,73.1%
CCOC(=O)c1cn2ncnc(Oc3ccc(NC(=O)NC4CC4)c(Cl)c3)c2c1C,97%,73.6%,95.3%,89.3%,92.3%,88.9%,84.8%,79.5%,100%,98.9%
O=C(C1=Cc2cc3ccccc3n2Cc2cnnn21)c1ccc(F)cc1,97.7%,87.4%,101%,105%,103%,100%,97.8%,101%,107%,107%
COCC(=O)Oc1cc(-c2ccc(C)cc2C)c(OC(=O)COC)c(-c2ccc(C)cc2C)c1,-16.9% (active),40.8%,85.3%,49.7%,73.5%,44.5%,57.5%,45.7%,71.2%,65.1%
COc1ccc(Oc2ccc(/C=C/C(=O)c3ccc(OC)c(OC)c3)cc2)cc1,76.6%,66%,92.9%,94.3%,101%,97.1%,87%,100%,78.6%,92.9%
CCOc1ncc([N+](=O)[O-])c(OCC)n1,123%,103%,129%,97.1%,122%,118%,116%,102%,102%,112%
Cc1c2cnccc2c(C)c2c1c1cc(CO)ccc1n2C,-0.903% (active),1.71% (active),-87.6% (active),-52.1% (active),-84.7% (active),-28.8% (active),-26.6% (active),-68% (active),-52.7% (active),-90.9% (active)
